# Anesthetic bind: candidate novel general anesthetic via apoferritin binding. P02791. apoferritin/1-aminoanthracene competitive binding, fluorescence. Potency, µM (titrated, usually from 77.5 µM), hits mostly inhibitors. 350,000 tested, 0.074% active. AID 485281; note: nearly all actives have a fitted effect of over 20% in size
# Target sequence (P02791 2-175 limits assumed): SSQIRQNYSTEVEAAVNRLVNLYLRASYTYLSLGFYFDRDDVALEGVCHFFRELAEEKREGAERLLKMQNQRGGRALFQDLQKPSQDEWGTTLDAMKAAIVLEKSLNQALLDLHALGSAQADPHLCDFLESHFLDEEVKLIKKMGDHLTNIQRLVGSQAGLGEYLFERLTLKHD
#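 Apoferritin-based anesthetic binding model; compound displacement of fluorescent 1-AMA measured as endpoint fluorescence after 10 minutes at room temperature, scaled to free-ligand and complex controls.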
# PKM2 act: activators of human pyruvate kinase M2; Potency, µM (highest dose often 57.5 µM), most hits filed as activators; 260,000 tested, 0.34% active; AID 1631; purified PKM2, Kinase-Glo ATP luminescence, activation; response scale: 0% is enzyme alone, no compound; note: nearly all actives have a fitted effect of over 55% in size
#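 hPK-M2, >95% pure; 0.1 mM ADP / 0.5 mM PEP final; imidazole pH7.2 buffer w/ 7 mM MgCl2, 50 mM KCl; 1 h RT; Kinase-Glo lum. Intermediate enzyme activity for dual inhibitor/activator qHTS.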
# TrxR1 inh: inhibitors of rat thioredoxin reductase 1; O89049; recombinant rTrxR1, NADPH fluorescence consumption, selenite substrate; Potency, µM (top dose mostly 114 µM), actives largely listed as inhibitors; 390,000 tested, 1% active; note: nearly all actives have a fitted effect of over 65% in size
# Target sequence (O89049 whole entry, looked up): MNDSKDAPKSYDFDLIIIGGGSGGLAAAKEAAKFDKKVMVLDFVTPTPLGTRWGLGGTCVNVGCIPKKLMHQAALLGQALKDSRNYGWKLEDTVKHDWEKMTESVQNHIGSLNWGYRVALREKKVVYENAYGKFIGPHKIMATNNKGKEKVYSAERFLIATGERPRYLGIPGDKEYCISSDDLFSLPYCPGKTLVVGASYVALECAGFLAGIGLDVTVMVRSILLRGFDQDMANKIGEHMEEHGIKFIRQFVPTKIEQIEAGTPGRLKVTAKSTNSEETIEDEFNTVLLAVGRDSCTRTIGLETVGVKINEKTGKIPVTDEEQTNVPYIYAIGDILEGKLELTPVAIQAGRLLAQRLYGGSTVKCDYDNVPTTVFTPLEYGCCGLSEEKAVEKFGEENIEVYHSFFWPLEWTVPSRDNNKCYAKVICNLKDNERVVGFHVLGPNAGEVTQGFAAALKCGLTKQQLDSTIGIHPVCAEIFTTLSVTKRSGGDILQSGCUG
#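 Rat TrxR1 (90 nM in the dispensed reagent) was pre-reduced with 400 uM NADPH for 5 min at room temperature, then incubated with compound for 15 min. After 400 uM selenite was added, NADPH fluorescence (Ex 340/Em 450 nm) was followed for 8 min.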
# GALK inhibitor: inhibitors of human galactokinase. 270,000 tested, 0.007% active. Purified GALK, Kinase-Glo residual ATP luminescence. Potency, µM (series often up to 57.5 µM), actives largely listed as inhibitors
#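 Human GALK (5 nM) with 35 uM ATP and 100 uM galactose in 20 mM HEPES pH 8.0, 5 mM MgCl2, 60 mM NaCl, 1 mM DTT, 0.01% BSA. After 1 h at room temperature, leftover ATP was read by Kinase-Glo Plus luminescence.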
# IDH1 R132H inh: human IDH1 R132H inhibition; Potency, µM (series often up to 76.6 µM), actives largely listed as inhibitors; O75874; 390,000 tested, 0.093% active; AID 602179; IDH1-R132H enzyme, NADPH consumption, diaphorase/resazurin fluorescence; note: nearly all actives have a fitted effect of over 65% in size
#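 IDH1-R132H (0.5 ug/mL) preincubated 30 min with compound, then NADPH (0.016 mM) and alpha-KG (2 mM) added; 80 min at RT, pH 7.5. Remaining NADPH coupled via diaphorase/resazurin to fluorescence (540/590 nm); concentration-response curves normalized to no-enzyme control.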
# TrxR1 substrate: substrates of rat thioredoxin reductase 1; purified TrxR1 substrate turnover, NADPH consumption readout; Potency, µM (top dose mostly 114 µM); 390,000 tested, 0.01% active; O89049; note: nearly all actives have a fitted effect of over 50% in size
#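 Rat TrxR1, dispensed at 90 nM, was prereduced with 400 uM NADPH (final) for 5 min at ~22 deg C, then incubated with compound 15 min before 400 uM selenite. A first-read NADPH fluorescence drop versus no-compound background flagged substrates.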
# Numbers stand for hits; i = inactive; ? = inconclusive; nt = no result shown; [ ] = remark or other dose. Most compounds without a hit are left out; they make up all but 1.3% or so of the library. Calls come from the whole dose curve; as a rule, active = well fitted curve in the direction sought with a large enough effect; inconclusive = small, poorly fitted or top-dose-only effect, or another doubt; inactive = no such curve, though single readings can be large; an effect the other way counts as inactive or inconclusive.
SMILES,Anesthetic bind,PKM2 act,TrxR1 inh,GALK inhibitor,IDH1 R132H inh,TrxR1 substrate
Cc1cccc(N2C(=O)NC(=O)/C(=C/c3ccc([N+](=O)[O-])o3)C2=O)c1,i,i,12.6µM,i,i,i
CSc1ncc(/C=C2/C(=O)NC(=O)N(C)C2=O)cn1,i,i,14.1µM,i,i,i
Cc1cc(C=C2C(=O)NC(=S)NC2=O)c(C)n1C1CCCC1,i,i,?,i,i,i
Cc1cc(/C=C2\C(=O)NC(=O)N(c3cccc(F)c3)C2=O)c(C)n1-c1ccc(C(=O)O)c(Cl)c1,i,i[11.5 µM],i,i,i,i
COc1ccc(N2C(=O)/C(=C/c3ccc(C)o3)C(=O)NC2=S)cc1,i,nt,20µM,i,i,i
COc1ccc(N2C(=O)NC(=O)/C(=C/c3cccc(OC(=O)c4cccs4)c3)C2=O)cc1Cl,?,i,10µM,i,i,i
O=C1NC(=S)N(C2CC2)C(=O)/C1=C/c1ccc2c(c1)CCN2CCCCl,i,i,7.94µM,i,?,i
CCCOCCN(C(=O)CCl)c1c(CC)cccc1CC,i,nt,nt,nt,nt,nt
CN1C(=O)C(=Cc2ccc(Sc3ccccc3)o2)C(=O)N(C)C1=S,nt,nt,20µM,nt,i,i
CCCCN1C(=O)NC(=O)/C(=C/c2cnc(SC)nc2)C1=O,?,i,?,i,i,i
CCN1C(=O)/C(=C/c2ccc3c(c2)CCN3CCCCl)C(=O)NC1=S,i,i,28.2µM,i,i,i
Cc1ccc(N2C(=O)/C(=C/c3ccc(CN(CCC#N)S(C)(=O)=O)o3)C(=O)NC2=S)cc1C,i,?,nt,i,nt,nt
O=C(CNC(=O)c1ccc(Cl)cc1)OCC(=O)c1ccc2c(c1)OCCO2,10µM,i,i,i,i,i
COc1cccc(NC(=O)C2CCN(c3nnc(C)c4c(C)n(-c5ccccc5)nc34)CC2)c1,i,nt,i,nt,i,i
Cc1cccc(N2C(=O)/C(=C/c3ccc(CN(CCC#N)S(C)(=O)=O)o3)C(=O)NC2=S)c1,i,i,7.94µM,i,i,i
Cc1ccccc1N1C(=O)NC(=O)/C(=C\c2cnn(-c3ccccc3)c2)C1=O,i,?,?,i,i,i
COc1ccccc1CNC(=O)CCNS(=O)(=O)c1ccc2c(c1)oc(=O)n2C,i,nt,i,i,i,i
C=CCN1C(=O)/C(=C/c2ccc3c(c2)CCCN3CCC)C(=O)NC1=S,i,i,10µM,i,?,i
c1nc[n]([Sn]([CH]2CCCCC2)([CH]2CCCCC2)[CH]2CCCCC2)n1,i,nt,nt,nt,nt,nt
Cc1cc(/C=C2\C(=O)NC(=O)N(c3ccc(Cl)cc3)C2=O)c(C)n1-c1sc2c(c1C#N)CCCC2,i,i,50.1µM,i,i,i
O=C(Nc1ccc2nc(SCC(=O)N3CCCc4ccccc43)sc2c1)c1cccc(F)c1,i,nt,i,nt,i,i
COc1ccc(OC)c(N2C(=O)/C(=C/c3ccco3)C(=O)NC2=S)c1,i,nt,28.2µM,i,i,i
C[C@H]1CC[C@@H]2[C@@H](C)[C@H]3[C@H](C[C@H]4[C@@H]5CC=C6C[C@@H](O[C@@H]7O[C@H](CO)[C@H](O)[C@H](O[C@@H]8O[C@H](CO)[C@@H](O)[C@H](O)[C@H]8O)[C@H]7O[C@@H]7O[C@@H](C)[C@H](O)[C@@H](O)[C@H]7O)CC[C@]6(C)[C@H]5CC[C@]34C)N2C1,i,i,70.8µM,nt,i,i
Cc1ccc(N2C(=O)NC(=O)/C(=C/c3ccc(-c4ccc(C(=O)O)c(Cl)c4)o3)C2=O)cc1,i,25.1µM,?,i,i,i
O=C(Nc1ccccc1)c1ccccc1I,i,nt,nt,nt,nt,nt
SMILES,Anesthetic bind,PKM2 act,TrxR1 inh,GALK inhibitor,IDH1 R132H inh,TrxR1 substrate
Cc1ccc(N2C(=O)NC(=O)/C(=C/c3ccc(OC(=O)c4cccs4)cc3)C2=O)cc1,i,i,31.6µM,i,i,i
CSc1ncc(/C=C2/C(=O)NC(=O)N(C3CCCCC3)C2=O)cn1,i,i,11.2µM,i,i,i
CNc1cc(Cl)c2nonc2c1[N+](=O)[O-],i,i,0.355µM,i,i,i
CCOc1ccc(N2C(=O)/C(=C/c3ccc(C)o3)C(=O)NC2=S)cc1,i,i,25.1µM,i,i,i
CC(C)(C)N1C(=O)NC(=O)/C(=C\c2ccc3c(c2)CCN3CCCCl)C1=O,i,i,?,i,i,i
CC(=O)Nc1ccc(Nc2c(CCC(C)C)c(C)c(C#N)c3nc4ccccc4n23)cc1,i,nt,i,nt,i,i
O=C1NC(=O)N(c2ccccc2F)C(=O)/C1=C/c1ccc(Oc2ccc([N+](=O)[O-])cn2)cc1,i,i,3.55µM,i,i,i
COc1ccc(C2=C(C(C)=O)Sc3nnc(-c4ccc(C)cc4)n3N2C(C)=O)cc1OC,i,nt,i,nt,?,i
COc1cc(O)c(C(=O)O)c(-c2cc(O)c(O)cc2C)c1,i,i,0.794µM,i,i,i
C[C@H]1COC2=C1C(=O)C(=O)c1c2ccc2c1CCCC2(C)C,?,i,28.2µM,i,?,i
CCOC(=O)c1c(-n2c(C)cc(/C=C3\C(=O)NC(=O)N(C)C3=O)c2C)sc2c1CCCC2,i,15.8µM,i,i,?,i
CCOc1ccc(N2C(=O)NC(=O)/C(=C\c3ccc(N4CCCCC4)o3)C2=O)cc1,i,i,i,i,i,i
Cc1cc([N+](=O)[O-])c(Cl)cc1NC(=O)C(C)C,i,i,i,i,i,i
COc1ccccc1N1C(=O)NC(=O)/C(=C/c2ccc3c(c2)Cc2ccccc2-3)C1=O,i,i,?,i,i,i
COc1ccc(OC)c(N2C(=O)NC(=O)/C(=C/c3ccc([N+](=O)[O-])s3)C2=O)c1,?,i,?,i,i,i
CCCOc1ccc(C(=O)Nc2ccc(-c3cc4ccccc4oc3=O)c(C)c2)cc1,i,nt,i,nt,i,i
O=C1NC(=O)C(=Cc2ccc(Sc3ccccc3)o2)C(=O)N1,?,20µM,?,i,i,i
CCCCCCCCCC[Si](C)(C)CCC(=O)NC(Cc1ccc(C)cc1)c1ccccc1 (stereo unspecified),nt,nt,i,nt,nt,i
CN1C(=O)C(=Cc2ccc(Sc3ccccc3)o2)C(=O)N(C)C1=O,i,i,?,i,i,i
CCN1C(=O)NC(=O)/C(=C\c2cn(CC(=O)N3CCCCC3C)c3ccccc23)C1=O (stereo unspecified),i,i,20µM,i,i,i
Cc1cc(=O)oc2c(C)c(OC3CCCCC3=O)ccc12 (stereo unspecified),i,nt,?,i,i,i
Cc1ccc(/C=C2\C(=O)NC(=S)N(c3cccc(F)c3)C2=O)o1,i,i[11.5 µM],7.94µM,i,i,i

# From PubChem
